Drawing on PubChem BioAssay, this text covers composite z-score, composite Z-score and z-score for six molecules.

Assay [1] in a line: probe aShh binding to arrayed compounds – biochemical, biotinylated probe, 635/667 nm fluorescence, primary screen (AID 1114).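 Note: probe is biotin-labelled aShh protein from a stem cell growth factor screen; measures binding of labelled protein to compounds printed on the slide; score merges feature fluorescence at 667 nm with signal-to-noise.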 The conditions noted are these: small-molecule microarray, higher = more signal.
Assay [2] in a line: probe aNog binding to arrayed compounds – biochemical, biotinylated probe, 635/667 nm fluorescence, primary screen (AID 1115).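 Note: probe is biotinylated aNog protein used at 0.15 µg/mL for 1 h at 4 C; z-score combines 667 nm fluorescence of each spot with its signal to noise.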 The conditions noted are these: small-molecule microarray, higher = more signal.
Assay [3] has as its target Torsin-1A-interacting protein 1 (Homo sapiens) (UniProt Q5JTV8). Nature of the assay: compound microarray binding of lysate hLAP1 – cell lysate, small-molecule microarray, COS7 lysate, 635/667 nm fluorescence, primary screen (AID 1116). Conditions: 635 nm fluorescence, higher = more signal.
For the next assay, the target named is Albumin (Bos taurus) (UniProt P02769). Description: compounds binding labelled BSA control protein – biochemical, small-molecule microarray, Alexa647 label, 635/667 nm fluorescence, artefact control for SMM control protein annotation, profiling panel (AID 1118).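 Note: score merges 667 nm emission intensity and signal-to-noise per printed compound spot.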 Conditions: BSA-A647 binding, fluorescence 635 nm, higher = more signal.
Sequence of Albumin (Bos taurus) (P02769 whole entry, looked up): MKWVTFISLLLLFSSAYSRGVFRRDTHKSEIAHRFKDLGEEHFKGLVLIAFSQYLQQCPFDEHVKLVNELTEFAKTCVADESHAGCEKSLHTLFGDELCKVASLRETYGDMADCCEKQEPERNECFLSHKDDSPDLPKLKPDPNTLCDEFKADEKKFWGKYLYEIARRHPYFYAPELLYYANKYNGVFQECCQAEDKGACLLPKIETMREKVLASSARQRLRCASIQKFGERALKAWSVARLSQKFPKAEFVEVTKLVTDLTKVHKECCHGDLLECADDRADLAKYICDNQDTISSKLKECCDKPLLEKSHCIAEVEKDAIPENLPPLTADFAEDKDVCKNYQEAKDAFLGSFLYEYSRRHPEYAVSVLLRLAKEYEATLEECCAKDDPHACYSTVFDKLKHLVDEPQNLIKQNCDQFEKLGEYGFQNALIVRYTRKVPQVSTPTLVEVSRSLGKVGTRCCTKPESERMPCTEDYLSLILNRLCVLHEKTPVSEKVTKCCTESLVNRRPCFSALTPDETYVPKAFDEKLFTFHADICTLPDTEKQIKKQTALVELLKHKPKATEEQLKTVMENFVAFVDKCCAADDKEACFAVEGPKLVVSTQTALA
Assay [4] can be described thus: probe aXIP binding to arrayed compounds – biochemical, NeuroSMM set, 635/667 nm fluorescence, primary screen (AID 1119).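 Note: probe is the protein aXip251-270 applied at 1 µg/mL to compound-printed slides; binding of probe to printed compounds measured as 667 nm fluorescence plus signal to noise.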 The conditions noted are these: small-molecule microarray, higher = more signal, called active from +8 up or from −8 down.
A short description of assay [5]: probe aNOTCH3 binding on compound microarray – biochemical, small-molecule microarray, 635/667 nm fluorescence, primary screen (AID 1120).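 Note: probe is a biotin-tagged antibody raised against NOTCH3 rather than NOTCH3 protein; score merges spot fluorescence near 667 nm with spot signal to noise.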 Conditions: higher = more signal.
Assay [6] in a line: probe aNOTCH2 binding on compound microarray – biochemical, small-molecule microarray, 635/667 nm fluorescence, primary screen (AID 1121).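 Note: score merges feature fluorescence read at 667 nm with its signal to noise.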 The conditions noted are these: higher = more signal.
Assay [7] deals with Carbonic anhydrase 2 (Homo sapiens) (UniProt P00918). Description: compounds binding carbonic anhydrase 2 – biochemical, small-molecule microarray, Alexa647-labelled CAII, profiling panel (AID 1122). Conditions: CAII-A647 binding fluorescence, higher = more signal.
A short description of assay [8]: COS7 lysate on small-molecule microarray, probe aHis, 635 nm (AID 1123).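 Note: z-score combines 667nm fluorescence intensity with signal-to-noise per printed compound spot.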 Conditions: COS7 cell lysate, fluorescence, higher = more signal.
Assay [9] in a line: probe aLAP1 signal on lysate-treated microarray – cell lysate, small-molecule microarray, COS7 lysate, primary screen (AID 1124).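 Note: lysate comes from COS7 cells expressing LAP1 and is applied at 0.3 µg/mL; score merges spot fluorescence near 667 nm with signal-to-noise over triplicate slides.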 Conditions: probe aLAP1, fluorescence, higher = more signal.
A further assay has as its system Sam68 (KHDRBS1). Description: compounds binding KHDRBS1 protein – biochemical, small-molecule microarray, 635 nm fluorescence, primary screen (AID 1125).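 Note: score merges 667 nm channel intensity with signal to noise over triplicate slides.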 Conditions: higher = more signal.
The test system of assay [10] is Chordin-like protein 2 (CHRDL2). Description: compounds binding chordin-like 2 – biochemical, small-molecule microarray, 635 nm fluorescence, primary screen (AID 1126).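 Note: printed compound slides probed with Chrdl2 protein at 4 µg/mL for 1 h at 4 C; score merges 667 nm emission intensity with signal to noise over three replicate slides.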 Conditions: fluorescence 635 nm, higher = more signal.
In assay [11] the target is Concanavalin-A (Canavalia ensiformis) (UniProt P02866). Nature of the assay: compounds binding concanavalin A lectin – biochemical, small-molecule microarray, Alexa647 label, 635 nm, artefact control for SMM control protein annotation, primary screen (AID 1127).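 Note: z combines 667 nm emission intensity with signal-to-noise across three replicate slides.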 Conditions: ConA-A647 binding fluorescence, higher = more signal.
Sequence of Concanavalin-A (Canavalia ensiformis) (P02866 whole entry, looked up): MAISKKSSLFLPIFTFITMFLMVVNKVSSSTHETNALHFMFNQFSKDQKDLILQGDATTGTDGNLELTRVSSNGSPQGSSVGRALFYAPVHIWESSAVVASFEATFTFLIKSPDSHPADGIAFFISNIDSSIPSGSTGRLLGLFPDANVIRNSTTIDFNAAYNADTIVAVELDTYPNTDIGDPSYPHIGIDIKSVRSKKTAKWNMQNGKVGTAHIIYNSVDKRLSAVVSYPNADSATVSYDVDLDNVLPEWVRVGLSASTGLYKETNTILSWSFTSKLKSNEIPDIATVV
Assay [12] is described as follows: compounds binding Alexa647 anti-His antibody – biochemical, small-molecule microarray, 635 nm fluorescence, artefact control for SMM control protein annotation, primary screen (AID 1128).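 Note: score merges feature fluorescence with signal-to-noise for each printed compound spot.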 Conditions: higher = more signal.
Assay [13] has as its system Human papillomavirus type 1a E7 protein (residues 1-88). Nature of the assay: HPV1a E7 small-molecule binders, primary screen, biochemical, small-molecule microarray, residues 1-88, 635 nm (AID 1129). Conditions: small-molecule microarray binding, fluorescence 635 nm; higher = more signal.
Assay [14] concerns the target Focal adhesion kinase 1 (Homo sapiens) (UniProt Q05397). Description: PTK2 protein binding on printed compound slides – biochemical, small-molecule microarray, 635/667 nm fluorescence, BSA, DTT, primary screen (AID 1130).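 Note: composite of spot emission at 667 nm and signal to noise over triplicate slides.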 The conditions noted are these: 635 nm fluorescence, higher = more signal.
Assay [15] has as its system Fibrinogen (Alexa647-labelled). Description: Alexa647-fibrinogen binding to printed small molecules – biochemical, small-molecule microarray, 635/667 nm fluorescence, artefact control for SMM control-protein annotation, profiling panel (AID 1131).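 Note: z-score merges 667 nm fluorescence with per-spot signal-to-noise over triplicate slides.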 The conditions noted are these: fibrinogen-A647 binding fluorescence, higher = more signal.
Assay [16] addresses Follistatin (Homo sapiens) (UniProt P19883). Nature of the assay: FST protein binding to printed compounds – biochemical, small-molecule microarray, 635/667 nm fluorescence, primary screen (AID 1132). Conditions: 635 nm fluorescence, higher = more signal.
Assay [17] deals with Fibroblast growth factor 2 (Homo sapiens) (UniProt P09038). Description: basic fibroblast growth factor binding to printed compounds – biochemical, small-molecule microarray, 635/667 nm fluorescence, primary screen (AID 1133). Conditions: FGF2, fluorescence 635/667, higher = more signal.
Sequence of Fibroblast growth factor 2 (Homo sapiens) (P09038 whole entry, looked up): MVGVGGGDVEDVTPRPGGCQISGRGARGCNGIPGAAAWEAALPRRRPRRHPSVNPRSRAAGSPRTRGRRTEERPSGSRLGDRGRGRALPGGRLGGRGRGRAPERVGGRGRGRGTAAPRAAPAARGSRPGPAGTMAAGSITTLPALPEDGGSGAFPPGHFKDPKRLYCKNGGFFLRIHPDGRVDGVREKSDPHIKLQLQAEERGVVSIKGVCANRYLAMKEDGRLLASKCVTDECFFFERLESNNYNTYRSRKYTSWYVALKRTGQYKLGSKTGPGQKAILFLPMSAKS
Assay [18] is described as follows: JC-1 mitochondrial potential readout, lung cancer cells – cell-based, A549, JC-1 fluorescence, basal, 24 h, 100 nL, profiling panel (AID 1138).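 Note: A549 lung adenocarcinoma cells under basal conditions with no added stimulus; test concentration not given here.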 The conditions noted are these: higher = more signal.

Each structure is given as a SMILES string. The source made the active and inactive calls.

Sequence of Torsin-1A-interacting protein 1 (Homo sapiens) (Q5JTV8 whole entry, looked up): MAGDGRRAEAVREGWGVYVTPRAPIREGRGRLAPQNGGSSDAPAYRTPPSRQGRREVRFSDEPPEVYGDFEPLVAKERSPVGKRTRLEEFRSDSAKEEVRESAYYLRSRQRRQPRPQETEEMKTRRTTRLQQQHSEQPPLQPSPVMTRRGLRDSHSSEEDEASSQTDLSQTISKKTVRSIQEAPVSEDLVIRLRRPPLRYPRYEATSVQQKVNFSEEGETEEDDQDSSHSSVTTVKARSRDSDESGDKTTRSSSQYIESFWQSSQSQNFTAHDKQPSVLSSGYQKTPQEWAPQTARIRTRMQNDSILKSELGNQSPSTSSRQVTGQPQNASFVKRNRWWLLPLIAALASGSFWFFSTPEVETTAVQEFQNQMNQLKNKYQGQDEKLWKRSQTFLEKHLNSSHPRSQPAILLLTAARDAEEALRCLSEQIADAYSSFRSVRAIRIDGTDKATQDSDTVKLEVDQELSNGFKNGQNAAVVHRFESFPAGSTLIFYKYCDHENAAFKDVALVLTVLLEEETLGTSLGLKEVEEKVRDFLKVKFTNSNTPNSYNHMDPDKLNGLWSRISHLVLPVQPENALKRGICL
Sequence of Follistatin (Homo sapiens) (P19883 whole entry, looked up): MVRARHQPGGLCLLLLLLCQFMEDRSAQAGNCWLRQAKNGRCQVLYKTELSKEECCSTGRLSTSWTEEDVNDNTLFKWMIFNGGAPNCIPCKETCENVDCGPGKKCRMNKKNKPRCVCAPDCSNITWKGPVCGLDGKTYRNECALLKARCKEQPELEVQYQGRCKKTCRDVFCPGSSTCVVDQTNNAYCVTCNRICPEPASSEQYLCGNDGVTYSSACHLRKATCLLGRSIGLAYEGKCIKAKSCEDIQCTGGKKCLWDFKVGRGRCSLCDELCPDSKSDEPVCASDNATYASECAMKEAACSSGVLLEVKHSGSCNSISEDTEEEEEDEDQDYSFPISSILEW
Sequence of Focal adhesion kinase 1 (Homo sapiens) (Q05397 whole entry, looked up): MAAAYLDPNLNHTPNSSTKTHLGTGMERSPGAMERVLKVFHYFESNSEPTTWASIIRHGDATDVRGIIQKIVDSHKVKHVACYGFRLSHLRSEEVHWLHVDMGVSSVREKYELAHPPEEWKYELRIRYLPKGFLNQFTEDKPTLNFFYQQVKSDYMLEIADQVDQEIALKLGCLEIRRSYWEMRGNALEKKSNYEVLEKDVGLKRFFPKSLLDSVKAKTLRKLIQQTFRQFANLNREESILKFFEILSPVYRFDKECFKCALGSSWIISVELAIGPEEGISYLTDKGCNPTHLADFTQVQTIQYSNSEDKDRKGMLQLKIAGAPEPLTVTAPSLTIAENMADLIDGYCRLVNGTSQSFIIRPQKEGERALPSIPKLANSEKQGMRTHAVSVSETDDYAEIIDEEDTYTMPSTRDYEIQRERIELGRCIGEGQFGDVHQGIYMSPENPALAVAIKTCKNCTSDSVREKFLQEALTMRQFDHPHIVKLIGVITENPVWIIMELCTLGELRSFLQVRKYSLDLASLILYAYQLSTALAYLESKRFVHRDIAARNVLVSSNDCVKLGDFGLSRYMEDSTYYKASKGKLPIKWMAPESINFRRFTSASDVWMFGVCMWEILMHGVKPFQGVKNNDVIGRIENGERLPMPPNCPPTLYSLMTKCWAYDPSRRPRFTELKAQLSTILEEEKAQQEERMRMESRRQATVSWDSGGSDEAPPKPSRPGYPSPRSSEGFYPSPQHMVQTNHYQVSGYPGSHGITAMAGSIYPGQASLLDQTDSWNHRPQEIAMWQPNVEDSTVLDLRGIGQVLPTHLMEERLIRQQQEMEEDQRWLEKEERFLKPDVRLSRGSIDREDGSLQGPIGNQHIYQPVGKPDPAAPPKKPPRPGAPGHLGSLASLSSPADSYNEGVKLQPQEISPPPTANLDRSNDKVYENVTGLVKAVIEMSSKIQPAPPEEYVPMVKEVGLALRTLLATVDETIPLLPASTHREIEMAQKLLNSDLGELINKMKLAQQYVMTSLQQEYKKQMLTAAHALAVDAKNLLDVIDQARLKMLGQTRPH

In the case of `COC(=O)C(CC#Cc1ccc2c(c1)[C@]1(C(=O)N2)[C@H](c2ccccc2OCCO)N2[C@H](c3ccccc3)[C@H](c3ccccc3)OC(=O)[C@H]2[C@@H]1C(=O)N1CCCCCCC1)C(=O)OC`, the composite z-score in [1] was 2.72; in assay [2], 3.54; in [3] it was 5.82; in the assay with Albumin (Bos taurus), -0.314; in assay [5], 2.02; in [6] it was 1.1. The composite z-score in [7] amounted to 1.03; in [8] it was 4.9; in [9] it was 1.41; in the assay with Sam68 (KHDRBS1), 1.33; in [10], 1.66; in assay [11], 0.773. In addition, the composite z-score in [12] was 0.925; in assay [13], 1.35; in [14], 4.83; in assay [15] it was 0.0834; in assay [16] it was 1.56; in [17], -0.0426. In [4], the composite Z-score was 8.74 (active). The z-score in assay [18] stood at 0.547.
In the case of `O=C(NCC(F)(F)F)[C@@H]1c2ccccc2C(=O)N(C2Cc3ccccc3C2)[C@H]1c1ccc(CO)cc1`, the composite z-score in assay [1] is 0.267; in assay [2] it was 0.109; in [3], 0.179; in the assay with Albumin (Bos taurus), 0.0975; in assay [5] it was -0.0362; in [6], -0.0907. In addition, the composite z-score in assay [7] is 0.414; in assay [8], -0.0023; in assay [9] it was 0.386; with Sam68 (KHDRBS1), -0.945; in assay [10], -1.3; in assay [11] it was -1. Further, the composite z-score was -1.02 in assay [12]; -0.801 in [13]; -0.26 in assay [14]; -1.58 in assay [15]; -0.871 in [16]; -0.485 in [17]. Also, in assay [4], the composite Z-score is -1.34 (inactive). The z-score in assay [18] came out at 2.62.
Take `C=C(C(=O)CC[C@@H](OC(C)=O)c1ccccc1OCCO)C(C)C`: the composite z-score in assay [1] is -0.153; in assay [2] it was -0.0783; in assay [3], 0.495; with Albumin (Bos taurus), -0.952; in assay [5], -0.0647; in assay [6], -0.167. Besides, the composite z-score in [7] is 0.664; in assay [8] it was -0.152; in assay [9], -0.0507; with Sam68 (KHDRBS1), -0.247; in assay [10] it was -0.38; in [11] it was -0.779. The composite z-score is 0.138 in [12]; -1.28 in assay [13]; -0.485 in [14]; -0.314 in [15]; 0.164 in [16]; 0.398 in assay [17]. Moreover, in [4], the composite Z-score was 0.222 (inactive). The same molecule displayed a z-score in assay [18] of 1.29.
On to `NCCCCCNC(=O)[C@H]1C[C@H]2C(=O)NCC(=O)N2[C@H]1c1ccc(O)cc1`, for which the composite z-score in assay [1] is -0.206; in assay [2], -0.216; in assay [3] it was 0.712; in the assay with Albumin (Bos taurus) it was 1.06; in assay [5] it was 0.0596; in assay [6], -0.105. Also, the composite z-score in assay [7] amounted to 0.685; in assay [8], 1.08; in [9] it was 0.521; in the assay on Sam68 (KHDRBS1) it was 1.29; in [10], 1.14; in assay [11], 1.22. Besides, the composite z-score is 2.54 in assay [12]; 1.19 in assay [13]; 0.366 in [14]; 0.97 in assay [15]; 1.48 in [16]; 1.75 in [17]. For the same molecule, the composite Z-score in assay [4] was 0.696 (inactive). The molecule further yielded a z-score in [18] of 0.68.
Turning to `[N-]=[N+]=NCc1ccccc1C[C@]1(C(=O)NCc2ccccc2)N=C(c2ccc(OCCCO)cc2)O[C@H]1c1ccccc1`, the composite z-score in [1] was 0.23; in assay [2], 0.682; in [3], 1.31; with Albumin (Bos taurus), 0.992; in assay [5], 0.2; in [6], 0.139. Besides, the composite z-score in [7] was 0.396; in [8] it was 1.85; in assay [9], 1.45; in the assay with Sam68 (KHDRBS1) it was 1.16; in [10] it was -1.4; in [11], 1.09. The composite z-score is 1.67 in assay [12]; 1.18 in assay [13]; 0.445 in assay [14]; 0.813 in assay [15]; -0.257 in assay [16]; -0.0593 in [17]. Further, the composite Z-score in assay [4] is 0.945 (inactive). Further, in [18], the z-score is 0.488.
Consider `C=CCC(OC(C)=O)[C@@H]1[C@@H](N(Cc2cccc3ccccc23)C(=O)Cc2ccc(OC)cc2)c2cc(OCCCO)ccc2N1C(=O)Cc1ccc(OC)cc1` (stereo not given in full), for which the composite z-score was -0.153 in [1]; 0.277 in assay [2]; -0.0539 in assay [3]; 0.73 in the assay with Albumin (Bos taurus); -0.0373 in assay [5]; -0.104 in assay [6]. In addition, the composite z-score in [7] was 0.207; in [8] it was 0.624; in [9], 0.163; in the assay with Sam68 (KHDRBS1), 0.0025; in assay [10], 0.0487; in assay [11] it was -0.532. Also, the composite z-score in assay [12] is -0.28; in assay [13] it was -0.418; in assay [14], -0.238; in assay [15], 0.849; in [16], 0.148; in assay [17], -0.0722. Besides, in [4], the composite Z-score was -0.199 (inactive). The same molecule came in with a z-score in assay [18] of 0.537.
